Results reported in PubChem BioAssay (NCI).
About 83,000 compounds went through this panel and 20% of them were active in at least one assay; those are over-represented in the sample as a whole.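 Assay: single dose, 48 h. Readout: percent growth (0 = no net growth; negative = cell death). Active: <10.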

Key:
Assay in all cases: NCI-60 one-dose screen, 48 h (100 = growth as untreated, 0 = no growth, -100 = all killed)
Settings in all cases: 10 µM unless noted
DU-145 prostate = tested on: DU-145 prostate
K-562 leukemia = tested on: K-562 leukemia
MALME-3M melanoma = tested on: MALME-3M melanoma
MDA-MB-231 breast = tested on: MDA-MB-231 breast
RXF 393 renal = tested on: RXF 393 renal
SF-268 CNS = tested on: SF-268 CNS
SF-295 CNS = tested on: SF-295 CNS
UACC-257 melanoma = tested on: UACC-257 melanoma
M14 melanoma = tested on: M14 melanoma
SF-539 CNS = tested on: SF-539 CNS

Measured: growth

CC1(C)OC2C(CO)OC(n3ccc(=O)[nH]c3=O)C2O1 (stereo not drawn)
inactive: DU-145 prostate 112% | K-562 leukemia 110% | MALME-3M melanoma 85.2% | MDA-MB-231 breast 92.9% | RXF 393 renal 113% | SF-268 CNS 102% | SF-295 CNS 104% | UACC-257 melanoma 75.7% | M14 melanoma 105%

OCC(O)COc1ccc(Cl)cc1Cl (stereo not drawn)
inactive: DU-145 prostate 110% | K-562 leukemia 88.6% | MALME-3M melanoma 94.8% | MDA-MB-231 breast 97.8% | RXF 393 renal 115% | SF-268 CNS 105% | SF-295 CNS 97.5% | UACC-257 melanoma 79.6%

Cc1cccnc1NC1OC(=O)c2ccccc21 (stereo not drawn)
inactive: DU-145 prostate 102% | K-562 leukemia 101% | MALME-3M melanoma 93.7% | MDA-MB-231 breast 115% | RXF 393 renal 118% | SF-268 CNS 124% | SF-539 CNS 109% | UACC-257 melanoma 100% | M14 melanoma 95.7%

O=C(Nc1ccc([N+](=O)[O-])cc1)C(=O)Nc1ccc([N+](=O)[O-])cc1
inactive: DU-145 prostate 110% | K-562 leukemia 106% | MALME-3M melanoma 105% | MDA-MB-231 breast 98.1% | RXF 393 renal 109% | SF-268 CNS 100% | SF-295 CNS 102% | UACC-257 melanoma 77.7% | M14 melanoma 104%

Oc1ccc(CCC2CCNc3ccccc32)cc1 (stereo not drawn)
inactive: DU-145 prostate 93.4% | K-562 leukemia 69.7% | MALME-3M melanoma 98.8% | MDA-MB-231 breast 86.2% | RXF 393 renal 81.5% | SF-268 CNS 83.1% | SF-295 CNS 75.2% | SF-539 CNS 75.7% | M14 melanoma 89.4%

Nc1c(Br)cc(O)c2c1C(=O)c1ccccc1C2=O
inactive: DU-145 prostate 91.6% | K-562 leukemia 66.3% | MALME-3M melanoma 89.5% | MDA-MB-231 breast 77.5% | RXF 393 renal 80.5% | SF-268 CNS 60.3% | SF-295 CNS 114% | UACC-257 melanoma 89.1% | M14 melanoma 100%

COC(=O)c1ccccc1C(=O)c1c(C)cc(C)cc1C
inactive: DU-145 prostate 104% | K-562 leukemia 96.7% | MALME-3M melanoma 99.1% | MDA-MB-231 breast 97.4% | RXF 393 renal 111% | SF-268 CNS 102% | SF-295 CNS 102% | UACC-257 melanoma 99.6% | M14 melanoma 108%

O=C(O)C1CSC(c2ccccc2)N1 (stereo not drawn)
inactive: DU-145 prostate 105% | K-562 leukemia 128% | MALME-3M melanoma 98.8% | MDA-MB-231 breast 80.9% | RXF 393 renal 106% | SF-268 CNS 102% | SF-295 CNS 99.8% | UACC-257 melanoma 106% | M14 melanoma 95.6%

CC(C)c1ncc([N+](=O)[O-])n1C
inactive: DU-145 prostate 122% | K-562 leukemia 123% | MALME-3M melanoma 129% | MDA-MB-231 breast 118% | RXF 393 renal 115% | SF-268 CNS 121% | SF-295 CNS 127% | SF-539 CNS 98.2% | UACC-257 melanoma 97.2% | M14 melanoma 103%

CCOC(=O)CSCCC#N
inactive: DU-145 prostate 108% | K-562 leukemia 112% | MALME-3M melanoma 106% | MDA-MB-231 breast 110% | RXF 393 renal 97.8% | SF-268 CNS 101% | SF-295 CNS 94.7% | SF-539 CNS 92.2% | UACC-257 melanoma 95.4% | M14 melanoma 94.9%

CCN(C(=O)Nc1ccccc1Cl)c1ccccc1
inactive: DU-145 prostate 109% | K-562 leukemia 93.9% | MALME-3M melanoma 100% | MDA-MB-231 breast 109% | RXF 393 renal 115% | SF-268 CNS 109% | SF-539 CNS 104% | UACC-257 melanoma 102% | M14 melanoma 111%

O=C(NC(=S)N1CC=CCC1)c1ccccc1
inactive: DU-145 prostate 129% | K-562 leukemia 111% | MALME-3M melanoma 100% | MDA-MB-231 breast 104% | RXF 393 renal 128% | SF-268 CNS 108% | SF-295 CNS 111% | UACC-257 melanoma 105%

c1ccc(-c2ccc3ccccc3c2)cc1
inactive: DU-145 prostate 106% | K-562 leukemia 111% | MALME-3M melanoma 84.1% | MDA-MB-231 breast 91% | RXF 393 renal 103% | SF-268 CNS 89.9% | SF-295 CNS 102% | UACC-257 melanoma 94.7% | M14 melanoma 103%

CC(C)(C)NCCC(O)c1cc(C(F)(F)F)nc2c(C(F)(F)F)cccc12 (stereo not drawn)
inactive: DU-145 prostate 73.6% | K-562 leukemia 64.5% | MALME-3M melanoma 102% | MDA-MB-231 breast 55.1% | RXF 393 renal 73.3% | SF-268 CNS 71% | SF-539 CNS 75.1% | UACC-257 melanoma 90.1% | M14 melanoma 84.6%

CSc1cnc2ccccc2n1
inactive: DU-145 prostate 115% | K-562 leukemia 106% | MALME-3M melanoma 88.7% | MDA-MB-231 breast 95.7% | RXF 393 renal 111% | SF-268 CNS 105% | SF-295 CNS 97.9% | UACC-257 melanoma 91.3% | M14 melanoma 97.3%

C=C1SC(=Nc2c(C)cccc2C)N(c2nc(Cl)nc(Cl)n2)C12CCCCC2
inactive: DU-145 prostate 108% | K-562 leukemia 95.2% | MALME-3M melanoma 90.3% | MDA-MB-231 breast 115% | RXF 393 renal 106% | SF-268 CNS 107% | SF-539 CNS 116% | UACC-257 melanoma 94.6% | M14 melanoma 97.9%

CCCCN(C=S)CCCC
inactive: DU-145 prostate 112% | K-562 leukemia 113% | MALME-3M melanoma 101% | MDA-MB-231 breast 104% | RXF 393 renal 101% | SF-268 CNS 105% | SF-295 CNS 99.1% | UACC-257 melanoma 99.6% | M14 melanoma 94.8%

CC(=O)[C@@]1(O)CC[C@H]2[C@@H]3CC[C@@H]4CC(=O)CC[C@]4(C)[C@H]3[C@@H](O)C[C@@]21C
inactive: DU-145 prostate 111% | K-562 leukemia 94.9% | MALME-3M melanoma 108% | MDA-MB-231 breast 99.6% | RXF 393 renal 105% | SF-268 CNS 99.1% | SF-295 CNS 91.9% | SF-539 CNS 96.8% | M14 melanoma 93%

CN1CCCN(C(c2ccccc2)c2ccc(Cl)cc2)CC1 (stereo not drawn)
inactive: DU-145 prostate 107% | K-562 leukemia 90% | MALME-3M melanoma 98.8% | MDA-MB-231 breast 95.8% | RXF 393 renal 86.8% | SF-268 CNS 82.3% | SF-295 CNS 92.2% | SF-539 CNS 96.9% | M14 melanoma 91.1%

CC1=CC(=Nc2ccc(N(C)C)cc2)C=C(C)C1=O
inactive: DU-145 prostate 101% | K-562 leukemia 75.1% | MALME-3M melanoma 92.6% | MDA-MB-231 breast 64% | RXF 393 renal 65.1% | SF-268 CNS 88.6% | SF-295 CNS 97.3% | UACC-257 melanoma 77.5% | M14 melanoma 91.9%

CC(C)=CCC[C@@H](C)[C@H]1CC[C@@]2(C)C3=C(CC[C@]12C)[C@@]1(C)CC[C@H](O)C(C)(C)[C@@H]1CC3
inactive: DU-145 prostate 126% | K-562 leukemia 91.2% | MALME-3M melanoma 110% | MDA-MB-231 breast 112% | RXF 393 renal 95.9% | SF-268 CNS 117% | SF-539 CNS 101% | UACC-257 melanoma 121%

CCOC(=O)c1c(C)[nH]c(C)c1C=O
inactive: DU-145 prostate 114% | K-562 leukemia 94.7% | MALME-3M melanoma 108% | MDA-MB-231 breast 93% | RXF 393 renal 114% | SF-268 CNS 101% | SF-295 CNS 103% | SF-539 CNS 98.9% | UACC-257 melanoma 69.4% | M14 melanoma 100%

O=C(c1ccccc1O)N1CCCC1
inactive: DU-145 prostate 115% | K-562 leukemia 89.1% | MALME-3M melanoma 104% | MDA-MB-231 breast 105% | RXF 393 renal 106% | SF-268 CNS 106% | SF-295 CNS 96.6% | UACC-257 melanoma 80.2% | M14 melanoma 96.4%

CCC(C)c1c(N)n(S(=O)(=O)c2ccc(C)cc2)oc1=O (stereo not drawn)
inactive: DU-145 prostate 115% | K-562 leukemia 130% | MALME-3M melanoma 135% | MDA-MB-231 breast 108% | RXF 393 renal 125% | SF-268 CNS 109% | SF-295 CNS 104% | SF-539 CNS 96.6% | UACC-257 melanoma 90.6% | M14 melanoma 105%

CCCCCCCCCCC(=O)CCCCCCCCCC
inactive: DU-145 prostate 111% | K-562 leukemia 103% | MALME-3M melanoma 99.1% | MDA-MB-231 breast 119% | RXF 393 renal 113% | SF-268 CNS 108% | SF-295 CNS 93.7% | SF-539 CNS 98.1% | UACC-257 melanoma 101% | M14 melanoma 99.9%

S=c1nc(-c2ccccn2)c(-c2ccccn2)n[nH]1
inactive: DU-145 prostate 103% | K-562 leukemia 105% | MALME-3M melanoma 89.6% | MDA-MB-231 breast 118% | RXF 393 renal 118% | SF-268 CNS 102% | SF-539 CNS 111% | UACC-257 melanoma 107% | M14 melanoma 98.3%

CC(C)c1ccccc1NC(=O)N1CCC(C(C)C)CC1
inactive: DU-145 prostate 112% | K-562 leukemia 99.4% | MALME-3M melanoma 105% | MDA-MB-231 breast 117% | RXF 393 renal 101% | SF-268 CNS 115% | SF-539 CNS 111% | UACC-257 melanoma 95.8% | M14 melanoma 107%

COC(c1ccc2c(c1)OCO2)C(C)Br (stereo not drawn)
inactive: DU-145 prostate 109% | K-562 leukemia 87.3% | MALME-3M melanoma 98.3% | MDA-MB-231 breast 94.8% | RXF 393 renal 99.9% | SF-268 CNS 107% | SF-295 CNS 101% | SF-539 CNS 92.5% | M14 melanoma 97.1%

CCCCCCCCCCCCCCCCOc1ccccc1NC(=O)CC(C)=O
inactive: DU-145 prostate 92% | K-562 leukemia 87.1% | MALME-3M melanoma 117% | MDA-MB-231 breast 87.4% | RXF 393 renal 107% | SF-268 CNS 103% | SF-539 CNS 94.5% | UACC-257 melanoma 117% | M14 melanoma 109%
